Data on 15 compounds can be found in PubChem BioAssay (NCI).

Several values for one entry are separate records, joined by “and”; a condition that tells them apart may be missing. Equal entries are not always repeated. The panel holds about 79,000 compounds, 15% with a hit somewhere; the sample as a whole holds those more often. Unmarked numbers belong to inactive results. Cut-off read from the data, not from the text of the source: active = growth inhibition above about 70%; inactive = the rest.

The test can be described thus: NCI Yeast Anticancer Drug Screen. Data for the mlh1 rad18 strain (AID 175). Conditions: S. cerevisiae mlh1 rad18 strain growth inhibition, hits give high values; at 50.0 µM unless noted. Put shortly: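 Test agents were incubated with a yeast strain of defined genotype (DNA damage repair defect). Inhibition of growth was derived by comparison with vehicle-exposed cultures.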
As to `COC(=O)C1(CC(=O)c2c(C)[nH]c3ccccc23)NC(=S)NC(=O)C1C#N` (stereo not given), the growth inhibition was 26.4%.

With `O=C1NC(N/N=C\C(O)C(O)C(O)CO)=N/C1=C/c1ccc(Cl)cc1` (stereo not given), the growth inhibition is 14.8% and 38.6%.

As for `O=c1[nH]c2cc(Cl)c([N+](=O)[O-])cc2o1`, the growth inhibition is 16.7%.

Regarding `COc1cccc(-c2cc(=O)c3cc(C)cnc3[nH]2)c1`, the growth inhibition is -13.2%.

In the case of `COc1cc2c3cc1Oc1cc(ccc1O)C[C@@H]1c4c(cc(OC)c(O)c4Oc4ccc(cc4)C[C@@H]3[N+](C)(C)CC2)CC[N+]1(C)C`, the growth inhibition was 6.7%.

Regarding `CC(C)(CN1CCCCC1)C(=O)CC(SCCN)c1ccc(Cl)cc1` (stereo not given), the growth inhibition was 23.8%.

Take `COc1cc(OC)c(I)cc1Cl`: the growth inhibition is -12.3%.

As to `CCCCN1CCC(N)=NC1=O`, the growth inhibition was -4.15%.

Turning to `CCO/C(C)=N\OC(=O)C(F)(F)F`, the growth inhibition is -8.4%.

`COC(=O)c1nnn(-c2ccc(Cl)cc2C)c1C(=O)c1ccc(OC)cc1`: the growth inhibition was -20.2%.

In the case of `CC(O)CNc1nc(N)[nH]c(=O)c1[N+](=O)[O-]` (stereo not given), the growth inhibition was -1.6%.

With `CC1=NN(c2ccc(S(=O)(=O)O)cc2)C(=O)C1N=Nc1ccc(-c2ccc(N=Nc3ccc(O)c(C(=O)O)c3)c(C)c2)cc1C` (stereo not given), the growth inhibition was 30.7%.

For `O=C(O)c1cc([N+](=O)[O-])cc([N+](=O)[O-])c1-c1ccccc1`, the growth inhibition was -10%.

With `N#Cc1c(N2CCCC2)nsc1Nc1ccc(F)cc1`, the growth inhibition was -9%.

`CC(C)CCO/N=C(\N)N=C(N)N`: the growth inhibition is -1.9%.
